# Source: paper PMC4336329 (PLoS ONE, 2015)
# About 14,000 (4.5%) of roughly 310,000 compounds showed an effect of 50% or more. The effect is printed as a negative number. The list comes from a sample in which strong results are over-represented; it also holds similar structures and randomly drawn compounds.
# Biological target: human ether-à-go-go-related gene (hERG) potassium channel (human, UniProt Q12809)
# Assay: primary screen, population patch clamp on CHO cells stably expressing hERG; higher = less effect of the substance
# 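Also: peak tail current of the secondary pulse compared with the same well before compound.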
# human ether-à-go-go-related gene (hERG) potassium channel, sequence (Q12809 whole entry, looked up): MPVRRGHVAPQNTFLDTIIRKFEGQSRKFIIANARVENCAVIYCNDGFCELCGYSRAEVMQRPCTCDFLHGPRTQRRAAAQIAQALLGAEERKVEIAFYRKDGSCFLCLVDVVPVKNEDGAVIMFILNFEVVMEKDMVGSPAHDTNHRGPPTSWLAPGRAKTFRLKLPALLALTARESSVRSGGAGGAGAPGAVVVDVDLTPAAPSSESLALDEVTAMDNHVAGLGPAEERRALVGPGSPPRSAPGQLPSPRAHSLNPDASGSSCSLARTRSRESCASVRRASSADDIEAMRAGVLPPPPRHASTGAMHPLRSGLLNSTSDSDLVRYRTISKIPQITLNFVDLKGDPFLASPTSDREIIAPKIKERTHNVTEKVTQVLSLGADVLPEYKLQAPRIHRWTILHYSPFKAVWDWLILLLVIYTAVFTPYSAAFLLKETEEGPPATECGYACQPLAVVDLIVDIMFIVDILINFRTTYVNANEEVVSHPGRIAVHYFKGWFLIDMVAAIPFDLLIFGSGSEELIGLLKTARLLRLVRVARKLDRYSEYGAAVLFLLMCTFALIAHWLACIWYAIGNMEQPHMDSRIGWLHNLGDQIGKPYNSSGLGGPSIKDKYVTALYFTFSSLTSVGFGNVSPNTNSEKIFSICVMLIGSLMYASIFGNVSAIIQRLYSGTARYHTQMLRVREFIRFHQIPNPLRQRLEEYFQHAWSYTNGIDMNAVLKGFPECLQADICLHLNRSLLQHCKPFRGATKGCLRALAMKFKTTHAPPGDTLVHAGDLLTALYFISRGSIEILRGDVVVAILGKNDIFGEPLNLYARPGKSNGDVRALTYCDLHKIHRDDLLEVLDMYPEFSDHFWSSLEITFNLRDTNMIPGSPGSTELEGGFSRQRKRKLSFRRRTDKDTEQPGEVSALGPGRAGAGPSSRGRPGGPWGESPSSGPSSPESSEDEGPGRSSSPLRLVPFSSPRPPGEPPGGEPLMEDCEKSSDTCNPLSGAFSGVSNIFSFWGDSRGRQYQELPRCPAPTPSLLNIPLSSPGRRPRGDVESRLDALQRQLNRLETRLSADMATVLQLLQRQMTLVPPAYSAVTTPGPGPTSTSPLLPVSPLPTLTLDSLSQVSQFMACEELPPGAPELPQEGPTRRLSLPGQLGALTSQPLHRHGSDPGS
row,Compound,"hERG current change (%, negative = inhibition) at 10uM [%]"
1,O=C1CC(=O)Nc2cc(S(=O)(=O)N3CCN(c4ccc([N+](=O)[O-])cc4)CC3)ccc2N1,-66.8
2,Cc1ccc(S(=O)(=O)N2CCC(=O)N(C(COCc3cccc(Cl)c3)C(C)C)CC2)cc1 (centres unmarked),-35.2
3,CC(NCc1ccc(S(N)(=O)=O)cc1)C(=O)Nc1cc([N+](=O)[O-])ccc1Cl (centres unmarked),-45.8
4,CC(C)n1cc(CN2CCCC(C(=O)Nc3ccccc3Oc3cccnc3)C2)cn1 (centres unmarked),-42.4
5,COc1ccc(Nc2nc(NCCCN3CCOCC3)nc(N)c2[N+](=O)[O-])cc1,-22
6,Cc1ccc2[nH]cc(CCCN3C(=O)c4ccccc4C3=O)c2c1,-51.4
7,Nc1c(Cl)ncnc1N/N=C/c1ccc2ccccc2n1,-11.7
8,COc1ccc(Cn2c(=S)[nH]c3cc(C(=O)NCc4cccnc4)ccc3c2=O)cc1,12.3
9,CN(C)C(C)(C)C#CCC(c1ccccc1)c1ccccc1.Cl,-55.9
10,C=CCN(C(=O)CCC(=O)Nc1cc(C)on1)C(C(=O)NC1CCCC1)c1ccc(Cl)cc1 (centres unmarked),-56.3
11,CC(Oc1ccc(Cl)cc1)C(=O)NCCCn1ccnc1 (centres unmarked),-7.09
12,CCOC(=O)C1CCN(Cc2ccccc2C)CC1,0.665
13,Cc1cnccc1CN(C)Cc1cn(C)nc1-c1ccc(Oc2ccccc2)cc1,-27.4
14,COC(=O)c1cccc(-n2nnnc2SCC(=O)Nc2nc3c(s2)CCCC3)c1,-0.926
15,CN1CCN(C(=O)/C(=C\c2ccccc2)c2ccccc2)CC1,-59.9
16,CC(O)CNc1cnccn1 (centres unmarked),8.76
17,COC(=O)c1cc(C(=O)OC)cc(-n2c(C)cc(C(=O)CC#N)c2C)c1,-31.2
18,CC(C)NCc1cccc([N+](=O)[O-])c1.O=C(O)C(=O)O,3.39
19,COCCCNC(=O)C1CCN(C(=O)c2oc3cc4sc(N(C)C)nc4cc3c2C)CC1,7.03
20,Cc1ccc(C)c(NC(=O)c2cc(S(=O)(=O)N3CCCCC3)ccc2N2CCOCC2)c1,-62.7
21,O=c1n(-c2ccc(Br)cc2)cnn1-c1ncccc1[N+](=O)[O-],-22.1
22,COCCCNC(=O)Cn1ccc(N)nc1=O,11.4
23,CCCCNC(=O)CN(CCc1ccccc1)S(C)(=O)=O,-12.6
24,CC(C(=O)N1CCOCC1)c1ccc([N+](=O)[O-])cc1 (centres unmarked),9.94

row,Compound,"hERG current change (%, negative = inhibition) at 10uM [%]"
1,Cc1nc2ccccn2c1C(=O)N/N=C/c1ccccc1,11.6
2,O=S(=O)(Nc1nc2ccc(S(=O)(=O)N3CCCC3)cc2s1)c1ccc(F)cc1,-2.68
3,CCc1cc2c(=O)c(-c3nc(C)cs3)c(CCCC(=O)O)oc2cc1O,29.7
4,CCN1C(=O)C(CC(=O)Nc2ccc(OC)cc2)N(Cc2cccnc2)C1=S (centres unmarked),-2.39
5,CCOc1ccc(S(=O)(=O)N(C)CC(=O)NCc2ccccn2)cc1Cl,-27.8
6,Cc1ccc(Cn2cc(C=O)c3ccccc32)cc1,1.48
7,CSc1ccccc1OCc1cc(C(=O)N2CCC[C@H]2C(N)=O)no1,5.26
8,CN1CCOCCOc2ccccc2OCCOCC1,7.5
9,Fc1ccc(-c2nc3ccccn3c2NCc2ccc3c(c2)OCO3)cc1,-24.3
10,O=C(/C=C/c1ccccc1Cl)NCCCn1ccnc1,-17
11,CN(C)S(=O)(=O)c1ccc(N2CCCC2)c(C(=O)N2CCN(c3ccc([N+](=O)[O-])cc3)CC2)c1,-76.7
12,COc1ccc(N2CCN(S(=O)(=O)c3ccc4c(c3)NC(=O)C(C)S4)CC2)cc1 (centres unmarked),6.85
13,O=C(NCC(=O)N1CCN(C(=O)c2ccco2)CC1)c1ccc(Br)cc1,-53.9
14,Cc1ccc(C(=O)NCCNc2ccc(Cl)cc2[N+](=O)[O-])o1,-60
15,Cc1cc(C)c(OCCN(C)C)c(Cl)c1.O=C(O)C(=O)O,-21.1
16,O=C1NC(=S)NC(=O)C12C(c1ccc(F)cc1)NC(=S)NC2c1ccc(F)cc1 (centres unmarked),-4.14
17,CC(=O)c1ccc(NC(=O)C2=CC(c3ccco3)=NS(=O)(=O)N2C)cc1,-7.75
18,CCOc1ccc(NC(=O)CSc2nc3ccccc3c(=O)n2Cc2cccs2)cc1,13.6
19,Cc1cc(C)c(S(=O)(=O)N2CCOC2CNC(=O)C(=O)NCCc2ccc(S(N)(=O)=O)cc2)c(C)c1 (centres unmarked),-17.8
20,CCNC(=S)N(CCc1c(C)[nH]c2ccc(F)cc12)Cc1cccnc1,-26.5
21,O=C(c1ccco1)N1CCN(Cc2cccc(C(F)(F)F)c2)CC1,-5.15
22,CN(Cc1nccn1C)C(=O)c1ccc(OC2CCN(CCc3ccccc3)CC2)cc1,-38.3
23,CCCCn1c(=O)[nH]c(=O)c2c1nc(CN(C)Cc1cccc(OC)c1OC)n2CCC.O=C(O)C(=O)O,18.5
24,CC(C)OC(=O)CSc1nnc(SCc2cccc3ccccc23)s1,7.07

row,Compound,"hERG current change (%, negative = inhibition) at 10uM [%]"
1,CCC(C)[C@H](N)c1nnc(SCC(=O)c2ccc(Cl)cc2)o1 (some centres unmarked),-52.5
2,CC(=O)Nc1ccc(N(C(=O)Cc2c[nH]c3ccccc23)C(C(=O)NC2CCCCC2)c2ccco2)cc1 (centres unmarked),-13.1
3,CNC(=O)/C(=C/c1ccc2c(c1)OCO2)NC(=O)c1ccc(Br)cc1,-63.4
4,O=C(NCCOc1ccccc1)c1cc([N+](=O)[O-])ccc1N1CCOCC1,-62.1
5,Cc1ccc(S(=O)(=O)NCc2ccc(C(=O)NCCCN3CCN(C)CC3)cc2)cc1,19.3
6,COc1ccc(OCc2nc(N)nc(Nc3ccccc3)n2)cc1,-4.98
7,O=C(c1cccs1)N1CCC(N2CCN(c3ccccc3)CC2)CC1,-51.2
8,O=c1[nH]c(N/N=C/c2cc3c(cc2[N+](=O)[O-])OCO3)nc2ccccc12,-0.00362
9,CCCCNC(=O)c1ccc(CS(=O)(=O)c2cccc(C(F)(F)F)c2)o1,-53.5
10,CCN=c1sc2ccccc2n1CC(O)COc1ccccc1 (centres unmarked),-44
11,CN(Cc1cccc(Cl)c1)C(=O)C1CCC(=O)N(C2CC2)C1 (centres unmarked),1.31
12,O=C(NNC(=O)C12CC3CC(CC(Cl)(C3)C1)C2)c1csc(N2CCOCC2)n1,-1.63
13,Cc1ccc(S(=O)(=O)Nc2ccc(SC(F)F)cc2)c(C)c1,10.3
14,Cc1cc(C)nc(NC2=NCCN2C(=O)NC2CCCCC2)n1,-17.7
15,CCOC(=O)COc1nc(Nc2ccccc2C)nc(N(C)C)n1,1.92
16,c1coc(-c2nc3ccccc3nc2-c2ccco2)c1,-4.79
17,COC(=O)c1ccc(/C=N/NC(=O)c2cccc(F)c2)cc1,6.65
18,CC(C)CNC(=S)N1CCC(C(=O)c2ccc(F)cc2)CC1,-61.4
19,CCN(CC)CCCNC(=O)CC1Oc2ccc(C)cc2NC1=O (centres unmarked),0.515
20,CN(C)CCNC(=S)Nc1cccc(Cl)c1,-27
21,CCOc1ccc(N(CC(=O)NC2CCCCC2)C(=O)CCCC(=O)Nc2ccccn2)cc1,-0.443
22,O=C(OCc1nnc(-c2ccccc2)o1)c1cc2ccccc2cc1O,8.95
23,CCOC(=O)N1CCN(C(=O)c2cccc(NC3=NC4CS(=O)(=O)CC4S3)c2)CC1 (centres unmarked),4.31
24,O=C(NCc1cccs1)c1cc(-c2ccccc2)nn1CC1CC(c2cccc([N+](=O)[O-])c2)=NO1 (centres unmarked),-66.9

row,Compound,"hERG current change (%, negative = inhibition) at 10uM [%]"
1,CCC1(C)Cc2c(sc3nc(SC)nc(N)c23)CO1 (centres unmarked),-7.82
2,Cc1cccc2cc(CN(CCN(C)C)C(=S)Nc3ccccc3)c(=O)[nH]c12,-24
3,O=C(NCc1cccs1)C1CCN(S(=O)(=O)c2ccccc2F)CC1,10.4
4,O=C(CCCOc1ccccc1)N1CCN(c2ccccn2)CC1,-8.9
5,COC(=O)c1cc(C(=O)OCC(=O)NC2CCCCCCC2)cc([N+](=O)[O-])c1,-7.58
6,O=C(NCC1CCCO1)c1cccs1 (centres unmarked),4.89
7,Cc1ccc(NC(=O)/C(=C/c2cccc([N+](=O)[O-])c2)NC(=O)C2CCCCC2)c(C)c1,-18.7
8,CC1CCCN(CC(=O)Nc2ccc(S(=O)(=O)N3CCCCCC3)cc2)C1 (centres unmarked),-66.8
9,CCOC(=O)c1ccccc1NC(=O)c1cn(-c2ccc(C)c(C)c2)c(=O)c2ccccc12,-2.12
10,O=C(N/C(=C\c1ccc(F)cc1)C(=O)N1CCCCCC1)c1ccccc1,-11.6
11,Cc1ccc(C(=O)NCCN(C)C)cc1C,7.22
12,Cc1ccc(-n2ncc(C(=O)Nc3cc(Cl)ccc3Cl)c2C2CCNCC2)cc1.Cl,-62
13,S=C(Nc1ccc2cn[nH]c2c1)Nc1ccccc1Cl,-4.68
14,O=C(O)c1cccc(S(=O)(=O)N2CCC(n3nnc4cc(C(F)(F)F)ccc43)CC2)c1,20.7
15,COc1ccc(-c2nn(-c3ccccc3)cc2CN(C)CCn2ccnc2C)c(F)c1,-57.6
16,COc1ccc(O)c(C(=O)c2cnc3c(c2)c(-c2ccc(F)cc2)c(C#N)c(=O)n3C)c1,12.6
17,N#CCCN1CCN(C2=NC(=O)/C(=C\c3cccs3)S2)CC1,-52.4
18,N#Cc1c(NC(=O)CSc2nc(-c3ccco3)cc(C(F)(F)F)n2)sc2c1CCCC2,12.3
19,CCOC(=O)Cn1c(=N)n(CCOc2ccc(OC)cc2)c2ccccc21.Cl,-56.4
20,COCCCNC(=O)Cn1nnc(-c2ccc(NC(=O)c3ccccc3F)cc2)n1,-2.44
21,CCc1ccc(Nc2n[n+](-c3ccccc3)c(-c3ccc(OC)c(Br)c3)s2)cc1.[Cl-],-44
22,Cc1ccccc1-c1nnc(-c2ccccc2)o1,-6.58
23,COc1ccc(CNCc2ccc3ccccc3c2)c(OC)c1.O=C(O)C(=O)O,-68.3
